Screening data as filed in PubChem.
A selection: hits, their analogues and other compounds. The true share with any hit is near 9.9%.
KB-3-1 tox: qHTS assay for MDR1-selective chemotherapeutics: Primary screen using the parental adenocarcinoma cell KB-3-1; KB-3-1 viability, CellTiter-Glo ATP luminescence, 72 h; Potency, µM (highest dose often 46.1 µM), usual class: cytotoxic; 400,000 tested, 1.4% active; also: nearly all actives have a fitted effect of over 60% in size
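Multi-concentration cytotoxicity screen in KB-3-1 cells grown in DMEM lacking phenol red with 10% FBS. After 72 h at 37 °C with compound, ATP-dependent luminescence was recorded.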
MCF10A rereplic: A quantitative high throughput screen for small molecules that induce DNA re-replication in MCF 10a normal breast cells | MCF 10A DNA re-replication, Hoechst nuclear intensity, 48 h | Potency, µM (titrated, usually from 46.1 µM), hits mostly activators | 350,000 tested, 2.9% active; also: nearly all actives have a fitted effect of over 50% in size
KB-V1 cytotox: qHTS assay for MDR1-selective chemotherapeutics: Primary screen using the drug-selected MDR subline cells KB-V1. Potency, µM (doses to about 46.1 µM), actives largely listed as cytotoxic. 400,000 tested, 3.4% active. KB-V1 MDR cells viability, CellTiter-Glo, 72 h. AID 1347076, 2019; also: nearly all actives have a fitted effect of over 60% in size
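Potencies derive from concentration-effect curves fitted to normalized luminescence (CellTiter-Glo) of KB-V1 cells treated for 72 h at 37 degrees C in phenol-red-free DMEM containing 10% FBS.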
SW480 rereplic: A quantitative high throughput screen for small molecules that induce DNA re-replication in SW480 colon adenocarcinoma cells; AID 624297, 2012; 340,000 tested, 1.8% active; Potency, µM (top dose mostly 46.1 µM), usual class: activators; SW480 DNA re-replication, Hoechst DNA content imaging, 48 h; also: nearly all actives have a fitted effect of over 55% in size
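Image-based DNA-content assay: after two days of treatment, nuclei were labelled with the DNA dye Hoechst and imaged, and hits were compounds raising the count of nuclei showing high fluorescence intensity.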
IL1B secr inh: qHTS for Inhibitors of Inflammasome Signaling: IL-1-beta AlphaLISA Primary Screen. 360,000 tested, 4.7% active. activity change, % at 57.5 µM. AID 743279, 2014. THP-1 LPS/ATP IL-1B secretion, AlphaLISA, 16 h; active compounds read low; in the data active = activity change below about -50%; inconclusive = mostly about -30% to -49%
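Secreted IL-1B measured by AlphaLISA bead assay after 16 h compound exposure of THP-1 cells; compounds (final up to 57.5 uM) added 1 h before LPS (250 ng/mL) and ATP (1.25 mM) stimulation; lower signal means less secretion.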
Of the large screens only hits and unclear results are named; the others gave an inactive call. Unless noted, calls follow the shape of the dose curve; as a rule, active = well fitted curve in the direction sought with a large enough effect; inconclusive = small, poorly fitted or top-dose-only effect, or another doubt; inactive = no such curve, though single readings can be large; an effect the other way counts as inactive or inconclusive.

C#CCOCCOCCOCCNc1nc(N2CCN(C(=O)[C@H](CCCCN)n3cc([C@@H](N)[C@H](C)CC)nn3)CC2)nc(N2CCN(C(=O)[C@H](CCC(=O)O)n3cc([C@@H](N)CCSC)nn3)CC2)n1	none
Cc1ccc(C(=O)Nc2cccc(C(=O)NCc3ccccc3)c2)cc1	KB-3-1 tox 8.2µM, MCF10A rereplic inconclusive, KB-V1 cytotox 4.6µM
O=C(NC(=S)Nc1cccnc1)c1cccc(Cl)c1	none (no result: MCF10A rereplic, SW480 rereplic)
C=CCOc1ccc(C(=O)c2ccccc2)c(OCC(=O)NC2(C#N)CCCC2)c1	KB-V1 cytotox inconclusive, IL1B secr inh -60
CS(=O)(=O)c1ncc(Cl)c(C(=O)Nc2ccc(N3CCOCC3)cc2)n1	SW480 rereplic 10.3µM, IL1B secr inh -102.2
CSc1cccc(NS(=O)(=O)c2ccc3[nH]cc(C(=O)N4CCCCCC4)c(=O)c3c2)c1	none (no result: MCF10A rereplic, SW480 rereplic, IL1B secr inh)
CCOC(=O)C1(Cc2ccccc2C(F)(F)F)CCN(C(C)CCn2cccn2)CC1 (stereo not given)	IL1B secr inh -79
CC(C(=O)NCC(=O)Nc1ccc(F)c(F)c1F)N1CCN(Cc2ccc(C#N)cc2)CC1 (stereo not given)	KB-V1 cytotox 13µM
Cc1cccc(C(=O)OCC(=O)N2CC(=O)Nc3ccccc32)c1C	SW480 rereplic inconclusive
COc1ccc(/C=C2\SC(=S)N(CC(=O)N(C)C3CCS(=O)(=O)C3)C2=O)cc1 (stereo not given)	MCF10A rereplic 21µM, SW480 rereplic inconclusive, IL1B secr inh inconclusive
COC(CNS(=O)(=O)c1ccc(Cl)cc1)c1ccccc1 (stereo not given)	KB-V1 cytotox inconclusive
COc1ccc(CNCc2cc3c(C(C)(C)C)nn(-c4ccccc4)c3[nH]c2=O)cc1	KB-V1 cytotox inconclusive
COc1cccc(/C=N/NC(=O)NC23CC4CC(CC(C4)C2)C3)c1O	KB-3-1 tox inconclusive, KB-V1 cytotox inconclusive
CC(=O)c1ccc(NC(=O)COCc2cc(-c3ccco3)on2)cc1	none (no result: MCF10A rereplic, SW480 rereplic, IL1B secr inh)
Cc1nc(Cc2nnc(SCC(=O)N3c4ccccc4NC(=O)C3(C)C)o2)cs1	none (no result: MCF10A rereplic, SW480 rereplic)
CSc1ccc(C2C(C(=O)c3ccco3)=C(O)C(=O)N2c2nnc(SC)s2)cc1 (stereo not given)	KB-V1 cytotox inconclusive
Cc1ccc(-c2cc3nn(-c4ccccc4)c(N)c3c(=O)o2)cc1	KB-3-1 tox 21µM, KB-V1 cytotox 16µM, SW480 rereplic inconclusive, IL1B secr inh -56
O=C(N/N=C/c1sc(N2CCCCC2)nc1-c1cccs1)C1CC1	MCF10A rereplic inconclusive, SW480 rereplic inconclusive
CC(C)(C)c1ccc(-c2nnc(SCCC#N)n2C2CCCC2)cc1	KB-3-1 tox inconclusive, KB-V1 cytotox inconclusive, SW480 rereplic inconclusive, IL1B secr inh -51.2
Cc1nn(Cc2ccccc2)c(C)c1C(=O)NCCN1C(=O)S/C(=C\c2ccccc2)C1=O	MCF10A rereplic 26µM, KB-V1 cytotox inconclusive, SW480 rereplic inconclusive
O=S(=O)(c1ccc(Cl)c(NC(=S)N/N=C/c2c(F)cccc2F)c1)N1CCOCC1	MCF10A rereplic inconclusive, SW480 rereplic inconclusive
COc1ccc(CC2(CO)CCN(Cc3cc4ccccc4o3)CC2)cc1	MCF10A rereplic inconclusive, KB-V1 cytotox inconclusive, IL1B secr inh -80
O=C(NNC1=NC2(CCCC2)Cc2ccccc21)c1ccncc1	none
O=C(C1=C(O)C(=O)N(CCCn2ccnc2)C1c1cccc(Br)c1)c1ccco1 (stereo not given)	none
CN1CCN(C(=O)CCCN2C(=O)/C(=C/c3ccccc3)SC2=S)CC1	KB-3-1 tox inconclusive, MCF10A rereplic inconclusive, KB-V1 cytotox inconclusive, SW480 rereplic inconclusive, IL1B secr inh -97
COc1ccc(S(=O)(=O)N(C)C[C@H]2Oc3ccc(NC(=O)Nc4c(C)noc4C)cc3C(=O)N([C@H](C)CO)C[C@@H]2C)cc1	none
CNC(=O)C1C(=S)NC(N)=C(C#N)C1c1ccccc1 (stereo not given)	MCF10A rereplic inconclusive, SW480 rereplic 3.3µM, IL1B secr inh inconclusive
CCCCCCCC(=O)N/N=C/c1cccnc1	none
CCCc1cc(-c2[nH]ncc2-c2ccc(C(=O)OCC)o2)c(O)cc1O	KB-V1 cytotox inconclusive, IL1B secr inh -84
COC(=O)c1ccc(-c2sc3nc(N4CCOCC4)c4c(c3c2N)CCCC4)o1	KB-3-1 tox inconclusive, MCF10A rereplic inconclusive, SW480 rereplic 0.631µM
Cc1[nH]c2ccc(C(=O)NC3CCCC3)cc2c1C	SW480 rereplic 2.6µM
O=C(NC(=S)Nc1ccccn1)c1cccc([N+](=O)[O-])c1	KB-V1 cytotox inconclusive
Cc1ccc(NC(=O)CCN2CCN(C/C=C/c3ccccc3)CC2)cc1C	MCF10A rereplic inconclusive, KB-V1 cytotox 3.3µM, IL1B secr inh -53
O=C(c1ccc(=O)[nH]n1)N1CCN(S(=O)(=O)c2ccc(C(F)(F)F)cc2)CC1	none
COc1ccc(OC)c(NC(=O)c2cccnc2Sc2ccccc2)c1	none
Cc1sc2ncnc(NCC(C)(C)N3CCOCC3)c2c1C	KB-3-1 tox inconclusive, KB-V1 cytotox 4.1µM, IL1B secr inh inconclusive
CNC(=O)Cn1cc(S(=O)(=O)Cc2ccccc2F)c2ccccc21	none (no result: MCF10A rereplic, SW480 rereplic, IL1B secr inh)
O=C(COc1ccccc1)Nc1nc(-c2cccs2)cs1	none
COc1ccc(/C=N/NC(=O)c2cccnc2)cc1CSc1ccccn1	KB-3-1 tox inconclusive, MCF10A rereplic 13µM, KB-V1 cytotox inconclusive, SW480 rereplic 13µM
OCCC1CN(Cc2cccc(-n3cccn3)c2)CCN1Cc1ccccc1 (stereo not given)	KB-V1 cytotox inconclusive
COc1ccc2nc(SCc3ccccc3C)nc(C)c2c1	KB-V1 cytotox 15µM
CN(C)CCNC(=O)C(=O)Nc1cc2c3c(c1)CCC(=O)N3CCC2	none
COc1ccc(C(=O)/C=C/c2ccsc2)cc1CSCC(=O)O	MCF10A rereplic 18.4µM, SW480 rereplic inconclusive, IL1B secr inh -68.6
COc1ccccc1Cc1c(-c2ccc(OC)c(OC)c2)nc2c3ccccc3ccn12	KB-V1 cytotox inconclusive (no result: MCF10A rereplic, SW480 rereplic)
C/C(=N/NC(=O)c1ccco1)c1cccc(NC(=O)c2ccc(C)s2)c1	KB-V1 cytotox 10.3µM
C[C@@H]1C[C@H](Nc2ccccc2)c2ccccc2N1C(=O)c1cccnc1	KB-3-1 tox inconclusive, MCF10A rereplic 13µM, KB-V1 cytotox inconclusive, SW480 rereplic inconclusive
COc1cc(C=O)c(Br)cc1OCC(=O)NCCc1ccccc1	none
COc1ccc(OCCC(=O)OCC(=O)Nc2ccc(S(=O)(=O)N3CCOCC3)cc2)cc1	IL1B secr inh -65
CCN1/C(=C/C=C/c2oc3ccc(-c4ccccc4)cc3[n+]2CC)Oc2ccc(-c3ccccc3)cc21	KB-3-1 tox 9.2µM, KB-V1 cytotox 15µM, SW480 rereplic inconclusive, IL1B secr inh -107
